Shown are actives, neighbours in structure and some others; about 2.2% of the full set was active somewhere.
EWS-Fli inh: inhibitors of EWS/Fli oncoprotein transcriptional activity | AID 651661 | 350,000 compounds, 0.67% hits | A673 NR0B1-luciferase reporter, viability-normalised | inhibition, % at 12.6 µM;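 active means mean inhibition of at least 50% after viability correction, with every replicate also passing that limit; inconclusive means mean reaches 50% but only one of two replicates passes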;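 further: firefly luciferase signal divided by Alamar Blue viability fluorescence both relative to DMSO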
PAX8 inh HTS: PAX8 transcriptional activity inhibition | RMG-I TPO-luciferase reporter, SteadyGlo, 24 h | inhibition, % at 12.6 µM | 360,000 compounds, 1.2% hits;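 active means mean replicate inhibition at least 60% with every replicate also reaching 60%; inconclusive means only one of the two criteria is met; inactive means mean below 60% and not all replicates reaching 60%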;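 further: luciferase light reporting Pax8 driven TPO promoter activity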
TRPM1 prom inh: reduces MITF-dependent TRPM1 promoter luciferase signal | SK-MEL-5 TRPM1 promoter luciferase, 24 h | inhibition, % at 12.5 µM | 330,000 compounds, 0.83% hits;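 active means mean inhibition across replicates of 60% or more, whatever share of single replicates reaches that level; inconclusive means some that reach 60%, reason not given; inactive means mean inhibition across replicates below 60%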
LGR2 inh: blocks bursicon-induced cAMP signaling via Drosophila LGR2 | 380,000 compounds, 0.35% hits | inhibition, % at 9.99 µM | HEK293 LGR2, CRE-luciferase, bursicon-stimulated, 4 h | AID 720647;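 active means drop in luminescence signal, shown as inhibition above about 50% in the replicate tests, limit read from the data, passing the limit was not always enough; inconclusive means probably only some replicates passing the limit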;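 further: agonist challenge used bursicon conditioned medium at about half maximal strength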
LMP1 NFkB inh: reduces LMP1-driven NF-kappaB luciferase signal | AID 504558 | inhibition, % at 12.5 µM | 350,000 compounds, 0.69% hits | LMP1-induced NF-kappaB luciferase reporter cells, luminescence; in the data active means inhibition above about 41%; inconclusive means no clear call, values can overlap the other calls
Shn3 inh set2: reduces Shn3 3'UTR luciferase signal in osteoblasts. Clone20 osteoblast Shn3 3'UTR firefly luciferase, 24 h. inhibition, % at 12.5 µM. 360,000 compounds, 0.52% hits;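 active means mean inhibition of at least 75% with every replicate also reaching 75%; inconclusive means mean inhibition at least 75% but some replicate below; inactive means mean inhibition below 75%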
A number is an active result; - = inactive; ? = inconclusive; . = no result shown.

SMILES | EWS-Fli inh | PAX8 inh HTS | TRPM1 prom inh | LGR2 inh | LMP1 NFkB inh | Shn3 inh set2
C=C1C(=O)O[C@@H]2C[C@@H](C)[C@@H]3C4OC4C(=O)[C@@]3(C)[C@@H](O)[C@H]12 (some centres not stated) | 72.8 | 104.1 | 101.1 | 84.7 | 99.5 | -
CC1CCC(C(C)C)C(OC(=O)Cn2c(COc3ccccc3)[n+](C)c3ccccc32)C1 (configuration not stated) | - | 90.8 | 97.2 | - | - | -
O=C(Cc1ccccn1)N1CCCCN2[C@H](C1)[C@@H](c1ccc(-c3ccccc3F)cc1)[C@@H]2CO | - | - | . | - | . | .
CC(=O)N(C)C1=Nc2ccc(Cl)cc2C(c2ccccc2)=[N+]([O-])C1 | - | - | - | - | 70.2 | -
C=C1C(=O)[C@@]23C[C@H]4[C@@H]5[C@@]6(C)CCC[C@@]57[C@@H]2[C@@H](O)[C@@H]1C[C@H]3[C@H]7N4C6 | - | . | . | 59.0 | - | -
C=C1C(=O)O[C@H]2C[C@@H](C)[C@@H]3C=CC(=O)[C@@]3(C)C[C@H]12 | 59.0 | 108.4 | . | 82.4 | . | .
COC(=O)[C@H]1[C@H](CO)[C@H]2Cn3c(ccc(C4=CCCCC4)c3=O)[C@@H]1N2CC1CCCCC1 | - | . | . | - | . | .
O=[N+]([O-])c1ccc(N(CCO)CCO)c2c1no[n+]2[O-] | - | 108.5 | . | ? | - | -
O=C(O)[C@H]1[C@H](CO)[C@H]2Cn3c(ccc(-c4ccc(F)cc4)c3=O)[C@@H]1N2CC1CCCCC1 | - | - | . | - | . | .
CCNC(=O)[C@H]1O[C@@H](n2cnc3c(N)ncnc32)[C@H](O)[C@@H]1O | - | - | - | - | - | -
O=C(Cc1ccccn1)N1CCCCN2[C@@H](CO)[C@H](c3ccc(C#Cc4ccccc4)cc3)[C@@H]2C1 | - | - | . | - | . | .
O=C(O)[C@@H]1[C@@H](CO)[C@@H]2Cn3c(ccc(-c4cccc(F)c4)c3=O)[C@H]1N2CCc1ccccc1 | - | - | . | - | . | .
COc1ccc(C#Cc2ccc([C@H]3[C@H](CO)N4CCCCN(C(=O)Cc5ccncc5)C[C@@H]34)cc2)cc1 | . | - | . | - | . | .
COc1cccc2c1O[C@H]1C(=O)CC[C@H]3CN(C)CCC231 (some centres not stated) | - | - | - | - | - | 89.4
C=C1C(=O)OC2CC(C)C3C=CC(=O)C3(C)C(O)C12 (configuration not stated) | . | . | 99.8 | . | 92.8 | 97.1
N#Cc1c(Br)n(C2OC(CO)C(O)C2O)c2ncnc(N)c12 (configuration not stated) | - | 81.9 | - | - | - | -
CCN1/C(=C/C=C/C2=[N+](CC)c3ccccc3C2(C)C)C(C)(C)c2ccccc21 | 59.1 | 106.3 | . | 54.5 | - | -
CC1Oc2cc3c(-c4c(O)cc(O)c5c(O)c6c(cc45)OC(C)C(C)C6=O)c(O)cc(O)c3c(O)c2C(=O)C1C (configuration not stated) | . | . | 82.3 | . | - | 87.9
NC(=O)c1c(Br)n(C2OC(CO)C(O)C2O)c2ncnc(N)c12 (configuration not stated) | - | 85.5 | - | - | - | -
C[C@H]1CN([C@@H](C)CO)C(=O)c2c(c3ccccc3n2C)-c2ccccc2CO[C@H]1CN(C)C(=O)Oc1ccccc1 | - | - | . | - | . | .
CSCCC(c1nnnn1Cc1ccccc1)N1CCC(n2c(=O)[nH]c3ccccc32)CC1 (configuration not stated) | - | 96.6 | . | - | . | -
C=C1C(=O)O[C@@H]2C[C@@H](C)[C@@H]3C=CC(=O)[C@@]3(C)[C@@H](OC(=O)CC(=O)O[C@H]3[C@@H]4C(=C)C(=O)O[C@@H]4C[C@@H](C)[C@@H]4C=CC(=O)[C@]43C)[C@H]12 | 55.5 | 109.3 | 98.3 | . | 92.5 | 95.7
O=c1[nH]c2ccccc2n1C1CCN(C(CCc2ccccc2)c2nnnn2C2CCCCC2)CC1 (configuration not stated) | - | - | . | 94.5 | . | -
COC(=O)[C@@H]1[C@@H](CO)[C@@H]2Cn3c(ccc(-c4cccnc4)c3=O)[C@H]1N2S(=O)(=O)c1ccccc1C | - | - | . | - | . | .
CC(=O)O[C@H]1C[C@@H]2OC3C=C(C)CCC3(C)[C@@]1(C)[C@@]21CO1 (some centres not stated) | - | 110.0 | 65.9 | 102.4 | 91.3 | 97.6
SMILES | EWS-Fli inh | PAX8 inh HTS | TRPM1 prom inh | LGR2 inh | LMP1 NFkB inh | Shn3 inh set2
O=C(O)[C@H]1[C@H](CO)[C@H]2Cn3c(ccc(C4=CCCC4)c3=O)[C@@H]1N2C(=O)Cc1ccccn1 | - | . | . | - | . | .
COC(=O)[C@H]1[C@H](CO)[C@H]2Cn3c(ccc(-c4ccc(OC)cc4)c3=O)[C@@H]1N2C(=O)c1ccccc1F | - | - | . | - | . | .
C/C=C/c1ccc(C2[C@@H]3CN(C(=O)c4cnccn4)C[C@H]2N3)cc1 (some centres not stated) | - | - | . | - | . | .
CC(=O)OC1CC2OC3C=C(C)CCC3(C)C1(C)C21CO1 (configuration not stated) | - | . | . | 103.8 | . | 98.1
O=C(Cc1ccccc1)N1CC2(C1)[C@H](c1ccccc1)[C@@H](CO)N2Cc1cccc(F)c1 | - | - | . | - | . | .
C=C1C(=O)O[C@H]2[C@H]1[C@H](OC(=O)CC(=O)O[C@@H]1C[C@@H](C)[C@@H]3C=CC(=O)[C@@]3(C)[C@H]3OC(=O)C(=C)[C@H]13)C[C@@H](C)[C@H]1C=CC(=O)[C@]12C | - | 68.4 | - | - | - | -
Cc1ccc(C[n+]2c(-c3ccc(C)cc3)cc(-c3ccc(C)cc3)cc2-c2ccc(C)cc2)cc1 | . | . | 95.7 | . | ? | 91.6
O=c1[nH]c2ccccc2n1C1CCN(C(c2nnnn2C2CCCC2)C2CC2)CC1 (configuration not stated) | - | - | . | - | . | -
COc1ccc(-c2ccc([C@H]3[C@@H](CO)N4CCCCN(C(=O)Cc5ccccc5)C[C@@H]34)cc2)cc1 | . | - | . | - | . | .
COc1ccc(-c2ccc([C@@H]3[C@H](CO)N4CCCCN(C(=O)Cc5ccccc5)C[C@@H]34)cc2)cc1 | . | - | . | - | . | .
CC=Cc1ccc2n(c1=O)C[C@H]1[C@H](CO)[C@@H](C(=O)OC)[C@@H]2N1CC1CCOCC1 (mixture of isomers) | - | - | . | - | . | .
c1cc(-c2ccc(C3[C@H]4CNC[C@@H]3N4CC3CC3)cc2)ccn1 (some centres not stated) | - | - | . | - | . | .
COC1CC2C=C(C)C=CC=CC(=O)NC(c3ccccc3)CC=CCCC(O)CC(=O)C2=C1O (configuration not stated) | 55.4 | 116.2 | . | - | . | 97.9
CN1/C(=C\C=C2C(=O)NC(=O)NC2=O)C(C)(C)c2ccccc21 | - | - | - | - | - | -
O=C(O)[C@H]1[C@H](CO)[C@H]2Cn3c(ccc(-c4ccncc4)c3=O)[C@@H]1N2C(=O)C1CCCCC1 | - | . | . | - | . | .
CNc1ccc2oc(C[C@H]3O[C@@]4(CC[C@H]3C)O[C@H]([C@H](C)C(=O)c3ccc[nH]3)[C@H](C)C[C@H]4C)nc2c1C(=O)O | - | 80.8 | 101.8 | - | 69.7 | 97.4
